Reference: the supplement of paper PMC7366291
Counter-ions that a name gives are not always drawn. ± gives the standard deviation or the standard deviation of the averaged measurements.

Legend:
Settings in all cases: 25 µM; exposure: 24-48 hpf
[1] = tested on: Danio rerio Tg(wt1b:EGFP) embryo, pronephros; test: glomerular separation, fold change vs DMSO control; higher = glomeruli further apart (abnormal)
Procedure, shortened: (§1)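 Dechorionated Tg(wt1b:EGFP) zebrafish embryos were kept from 24 to 48 hpf at 28.5°C in HEPES-buffered E3 containing 0.003% PTU, 0.5% DMSO and 25 μM compound. The pronephroi were then imaged from the dorsal side in agarose-filled 96-well plates at 470 nm with 10 z-slices, and 16 reference points were placed by hand on maximum projections in Fiji so that a macro could calculate distances and angles. Values lying more than 2 SD from the mean of a feature were discarded. Every feature is given as a fold change against the mean of DMSO-treated embryos from the same day.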

[2] = tested on: Danio rerio Tg(wt1b:EGFP) embryo, pronephros; test: glomerular width (mean of left and right), fold change vs DMSO control; higher = wider glomerulus
Procedure, shortened: as §1

[3] = tested on: Danio rerio Tg(wt1b:EGFP) embryo, pronephros; test: fraction of imaged embryos annotated as normal kidney; higher = less nephrotoxic; extreme values may be limits of the assay
Procedure, shortened: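 Embryos of the Tg(wt1b:EGFP) zebrafish line were dechorionated and held in 12-well plates with 25 μM compound in 0.5% DMSO and 5 mM HEPES-buffered E3 containing 0.003% PTU, from 24 to 48 hpf at 28.5°C. Larvae were then anaesthetised with tricaine, set dorsal side up in agarose-filled 96-well plates, and their pronephroi imaged by widefield fluorescence at 470 nm over 10 z-slices. Each value is the fraction of embryos per treatment placed in the normal-kidney category after manual annotation of maximum projections.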

[4] = tested on: Danio rerio Tg(wt1b:EGFP) embryo, pronephros; test: pronephric angle neck segment to proximal convoluted tubule (mean of left and right), fold change vs DMSO control; higher = larger pronephric angle
Procedure, shortened: as §1

Row | Compound | glomerular separation [1] | glomerular width [2] | fraction of imaged embryos annotated as normal kidney [3] | pronephric angle neck segment [4]
1 | C#C[C@]1(O)CC[C@H]2[C@@H]3CCC4=Cc5oncc5C[C@]4(C)[C@H]3CC[C@@]21C [Danazol] | 3.7 ± 1.5 | 0.592 ± 0.0074 | 0 | 1.1 ± 0.12
2 | O=C(O)/C=C/c1ccc(Cn2ccnc2)cc1 [Ozagrel hydrochloride] | 1.04 ± 0.32 | 1.01 ± 0.032 | 0.833 | 0.98 ± 0.011
3 | CN(C)CCC(c1ccc(Br)cc1)c1ccccn1 (centres undefined) [Brompheniramine maleate] | 0.985 ± 0.22 | 1.04 ± 0.065 | 1 | 1.05 ± 0.056
4 | C[C@@H]1CN(c2c(F)c(N)c3c(=O)c(C(=O)O)cn(C4CC4)c3c2F)C[C@H](C)N1 [Sparfloxacin] | 0.812 ± 0.23 | 0.92 ± 0.019 | 1 | 1.04 ± 0.024
5 | O=C1c2cccc3c2[C@H](CCC3)CN1[C@@H]1CN2CCC1CC2 [Palonosetron hydrochloride] | 1.08 ± 0.37 | 0.975 ± 0.023 | 0.667 | 1 ± 0.038
6 | O=C1O[C@H]([C@@H](O)CO)C(O)=C1O [Ascorbic acid] | 1.08 ± 0.33 | 1.01 ± 0.09 | 0.75 | 1.03 ± 0.025
7 | CC[C@H](C)[C@H](N)C1=N[C@H](C(=O)N[C@@H](CC(C)C)C(=O)N[C@H](CCC(=O)O)C(=O)N[C@H](C(=O)N[C@H]2CCCCNC(=O)[C@H](CC(N)=O)NC(=O)[C@@H](CC(=O)O)NC(=O)[C@H](Cc3cnc[nH]3)NC(=O)[C@@H](Cc3ccccc3)NC(=O)[C@H]([C@@H](C)CC)NC(=O)[C@@H](CCCN)NC2=O)[C@@H](C)CC)CS1 [Bacitracin] | 0.822 ± 0.28 | 0.912 ± 0.019 | 1 | 1.01 ± 0.013
8 | CN1Cc2c(N)cccc2C(c2ccccc2)C1 (centres undefined) [Nomifensine maleate] | 0.973 ± 0.34 | 1.04 ± 0.051 | 1 | 1.01 ± 0.065
9 | CN(C)CCC=C1c2ccccc2CCc2ccccc21 [Amitryptiline hydrochloride] | 1.3 ± 0.62 | 0.973 ± 0.14 | 0.917 | 1.02 ± 0.072
10 | CC#C[C@]1(O)CC[C@H]2[C@@H]3CCC4=CC(=O)CCC4=C3[C@@H](c3ccc(N(C)C)cc3)C[C@@]21C [Mifepristone] | 0.949 ± 0.33 | 1.15 ± 0.027 | 0.75 | 1.0508 ± 0.001
11 | CC(=O)Oc1cccc2c1C(=O)c1c(OC(C)=O)cc(C(=O)O)cc1C2=O [Diacerein] | 0.691 ± 0.2 | 1.1 ± 0.046 | 0.833 | 1.02 ± 0.021
12 | Cc1cc(-c2ccccc2)nnc1NCCN1CCOCC1 [Minaprine dihydrochloride] | 1.13 ± 0.95 | 1.03 ± 0.03 | 0.75 | 0.9963 ± 0.0098
13 | COc1cc(C(=O)NS(=O)(=O)c2ccccc2C)ccc1Cc1cn(C)c2ccc(NC(=O)OC3CCCC3)cc12 [Zafirlukast] | 0.957 ± 0.46 | 0.9694 ± 0.0078 | 1 | 1.09 ± 0.065
14 | CC(=O)NC[C@H]1CN(c2ccc(N3CCOCC3)c(F)c2)C(=O)O1 [Linezolid] | 0.987 ± 0.23 | 1.02 ± 0.019 | 0.917 | 0.936 ± 0.029
15 | CCCOc1ccc2[nH]c(NC(=O)OC)nc2c1 [Oxibendazol] | 5.39 ± 2.3 | 0.505 ± 0.067 | 0 | 1.8 ± 0.035
16 | CN[C@H](CC(C)C)C(=O)N[C@H]1C(=O)N[C@@H](CC(N)=O)C(=O)N[C@H]2C(=O)N[C@H]3C(=O)N[C@H](C(=O)N[C@H](C(=O)O)c4cc(O)cc(O)c4-c4cc3ccc4O)[C@H](O)c3ccc(c(Cl)c3)Oc3cc2cc(c3O[C@@H]2O[C@H](CO)[C@@H](O)[C@H](O)[C@H]2O[C@H]2C[C@](C)(N)[C@H](O)[C@H](C)O2)Oc2ccc(cc2Cl)[C@H]1O [Vancomycin hydrochloride] | 0.943 ± 0.23 | 0.978 ± 0.033 | 0.909 | 1.06 ± 0.077
17 | O=c1cc(-c2ccc(O)c(O)c2)oc2cc(O)cc(O)c12 [Luteolin] | 0.869 ± 0.36 | 0.9662 ± 0.004 | 0.917 | 0.999 ± 0.006
18 | CC(C)(Oc1ccc(Cl)cc1)C(=O)O [Clofibric acid] | 1.17 ± 0.56 | 0.927 ± 0.036 | 0.667 | 1.001 ± 0.0094
19 | CC(C)C(=O)OCC(=O)[C@@]12O[C@H](C3CCCCC3)O[C@@H]1C[C@H]1[C@@H]3CCC4=CC(=O)C=C[C@]4(C)[C@H]3[C@@H](O)C[C@@]12C [Ciclesonide] | 1.7 ± 0.91 | 0.937 ± 0.0044 | 0.333 | 1.06 ± 0.066
20 | Cc1ccccc1N1C(=O)c2cc(S(N)(=O)=O)c(Cl)cc2NC1C (centres undefined) [Metolazone] | 0.86 ± 0.34 | 1 ± 0.062 | 0.917 | 1.03 ± 0.016
21 | NS(=O)(=O)c1cc(C2(O)NC(=O)c3ccccc32)ccc1Cl (centres undefined) [Chlorthalidone] | 1.04 ± 0.23 | 1.04 ± 0.079 | 0.75 | 1.02 ± 0.073
22 | Cc1onc(-c2ccccc2)c1C(=O)N[C@@H]1C(=O)N2[C@@H]1SC(C)(C)[C@@H]2C(=O)O [Oxacillin sodium] | 0.779 ± 0.29 | 1 ± 0.087 | 0.833 | 0.9685 ± 0.0044
23 | COc1cc2c(cc1OC)C(=O)C(CC1CCN(Cc3ccccc3)CC1)C2 (centres undefined) [Donepezil hydrochloride] | 0.812 ± 0.32 | 1.13 ± 0.082 | 0.833 | 0.9843 ± 0.0083
24 | C[C@@]1(O)CCOC(=O)C1 [Mevalonic-D, L acid lactone] | 0.897 ± 0.23 | 1.09 ± 0.03 | 0.75 | 1.062 ± 0.0042
25 | C[C@@H]1CCC[C@H](C)N1NC(=O)c1ccc(Cl)c(S(N)(=O)=O)c1 [Clopamide] | 0.881 ± 0.2 | 1.01 ± 0.02 | 0.917 | 0.98 ± 0.051
26 | Nc1ncnc2c1ncn2C1OC(COP(=O)(O)O)C(O)C1O (centres undefined) [Adenosine 5'-monophosphate monohydrate] | 0.936 ± 0.26 | 1.029 ± 0.0059 | 0.917 | 0.9657 ± 0.0086
